# Experimental data as given in PubChem BioAssay (NCI).
# Where “and” joins values, the source holds several entries; their conditions need not be identical. Identical values can stand only once. The panel holds about 83,000 compounds, 20% with a hit somewhere; the sample as a whole holds those more often.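 A percent growth of 40 corresponds to 60% growth inhibition; 0 means no net growth; -100 means all cells died. Active threshold: below 10.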 Calls of active or inactive are those of the source.
# Key:
# Assay in all cases: NCI-60 one-dose screen, 48 h (100 = growth as untreated, 0 = no growth, -100 = all killed)
# [1] = system: NCI-H23 lung
# [2] = system: NCI-H226 lung
# [3] = system: NCI-H322M lung
# [4] = system: HOP-62 NSCLC
# [5] = system: NCI-H460 lung
# [6] = system: HOP-92 NSCLC
# [7] = system: NCI-H522 lung
# [8] = system: A549/ATCC NSCLC
# [9] = system: 786-0 renal
# [10] = system: COLO 205 colon
smiles,measurement,setting,value
CCN(CC)CCc1nc(-c2ccccc2)no1,growth,[1]; 10 µM unless noted,83.8% (inactive) and 102% (inactive)
same,growth,[2]; 10 µM unless noted,85.8% (inactive) and 104% (inactive)
same,growth,[3]; 10 µM unless noted,100% (inactive) and 102% (inactive)
same,growth,[4]; 10 µM unless noted,65.2% (inactive) and 98.6% (inactive)
same,growth,[5]; 10 µM unless noted,102% (inactive) and 113% (inactive)
same,growth,[6]; 10 µM unless noted,81.5% (inactive) and 109% (inactive)
same,growth,[7]; 10 µM unless noted,88.5% (inactive)
same,growth,[8]; 10 µM unless noted,97.5% (inactive) and 103% (inactive)
same,growth,[9]; 10 µM unless noted,89.5% (inactive) and 101% (inactive)
same,growth,[10]; 10 µM unless noted,109% (inactive)
OC(CSc1ccccc1)CN1CCN(c2cccc(Cl)c2)CC1 (stereo not drawn),growth,[1]; 10 µM unless noted,104% (inactive) and 96.6% (inactive)
same,growth,[2]; 10 µM unless noted,91.4% (inactive) and 89.5% (inactive)
same,growth,[3]; 10 µM unless noted,108% (inactive) and 102% (inactive)
same,growth,[4]; 10 µM unless noted,107% (inactive) and 102% (inactive)
same,growth,[5]; 10 µM unless noted,114% (inactive) and 109% (inactive)
same,growth,[6]; 10 µM unless noted,82% (inactive) and 83.2% (inactive)
same,growth,[7]; 10 µM unless noted,104% (inactive) and 83.7% (inactive)
same,growth,[8]; 10 µM unless noted,101% (inactive) and 98.4% (inactive)
same,growth,[9]; 10 µM unless noted,94.8% (inactive) and 105% (inactive)
same,growth,[10]; 10 µM unless noted,105% (inactive) and 99.9% (inactive)
Cc1cc(O)c2c(c1)C(=O)c1cc(O)cc(O)c1C2=O,growth,[1]; 10 µM unless noted,71% (inactive) and 91.7% (inactive)
same,growth,[2]; 10 µM unless noted,84.8% (inactive) and 90.8% (inactive)
same,growth,[3]; 10 µM unless noted,94.6% (inactive) and 107% (inactive)
same,growth,[4]; 10 µM unless noted,97.9% (inactive) and 78.1% (inactive)
same,growth,[5]; 10 µM unless noted,98% (inactive) and 102% (inactive)
same,growth,[6]; 10 µM unless noted,-3.28% (active) and 20.5% (inactive)
same,growth,[7]; 10 µM unless noted,61% (inactive) and 78.8% (inactive)
same,growth,[8]; 10 µM unless noted,77.5% (inactive) and 81.1% (inactive)
same,growth,[9]; 10 µM unless noted,74.6% (inactive) and 83.3% (inactive)
same,growth,[10]; 10 µM unless noted,102% (inactive) and 96.7% (inactive)
Oc1ccccc1C=NCC1CCC(CN=Cc2ccccc2O)CC1 (stereo not drawn),growth,[1]; 10 µM unless noted,78.9% (inactive)
same,growth,[2]; 10 µM unless noted,101% (inactive)
same,growth,[3]; 10 µM unless noted,80.3% (inactive)
same,growth,[4]; 10 µM unless noted,94.5% (inactive)
same,growth,[5]; 10 µM unless noted,41.7% (inactive)
same,growth,[6]; 10 µM unless noted,104% (inactive)
same,growth,[7]; 10 µM unless noted,57.7% (inactive)
same,growth,[8]; 10 µM unless noted,92.2% (inactive)
same,growth,[9]; 10 µM unless noted,108% (inactive)
same,growth,[10]; 10 µM unless noted,97.3% (inactive)
CC1(C)OB(c2ccc(Cn3cc(F)c(=O)[nH]c3=O)cc2)OC1(C)C,growth,[1]; 10 µM,94.9% (inactive)
same,growth,[1]; 50 µM,68.3% (inactive)
same,growth,[2]; 10 µM,96.9% (inactive)
same,growth,[2]; 50 µM,64% (inactive)
same,growth,[3]; 10 µM,102% (inactive)
same,growth,[3]; 50 µM,86.4% (inactive)
same,growth,[4]; 10 µM,104% (inactive)
same,growth,[4]; 50 µM,63.9% (inactive)
same,growth,[5]; 10 µM,106% (inactive)
same,growth,[5]; 50 µM,34.2% (inactive)
same,growth,[6]; 10 µM,98.3% (inactive)
same,growth,[6]; 50 µM,33.2% (inactive)
same,growth,[7]; 10 µM,91% (inactive)
same,growth,[7]; 50 µM,10.3% (inactive)
same,growth,[8]; 10 µM,98.9% (inactive)
same,growth,[8]; 50 µM,75.8% (inactive)
same,growth,[9]; 10 µM,105% (inactive)
same,growth,[9]; 50 µM,81.4% (inactive)
same,growth,[10]; 10 µM,120% (inactive)
same,growth,[10]; 50 µM,36.4% (inactive)
CC(=O)Nc1ccc2cc3ccc(NC(C)=O)cc3nc2c1,growth,[1]; 10 µM unless noted,74.2% (inactive) and 75% (inactive)
same,growth,[2]; 10 µM unless noted,71% (inactive) and 69.8% (inactive)
same,growth,[3]; 10 µM unless noted,64.3% (inactive) and 46.1% (inactive)
same,growth,[4]; 10 µM unless noted,70.9% (inactive) and 67% (inactive)
same,growth,[5]; 10 µM unless noted,93.6% (inactive) and 106% (inactive)
same,growth,[6]; 10 µM unless noted,60.6% (inactive)
same,growth,[7]; 10 µM unless noted,74.3% (inactive) and 77.7% (inactive)
same,growth,[8]; 10 µM unless noted,107% (inactive) and 115% (inactive)
same,growth,[9]; 10 µM unless noted,63.9% (inactive) and 52.1% (inactive)
same,growth,[10]; 10 µM unless noted,93.7% (inactive) and 91.4% (inactive)
CCCCCCCCCCCCCCCc1ccc(Cl)c(O)c1Cl (tested in a mixture with another compound),growth,[1]; 0.25 µM,19.1% (inactive)
same,growth,[1]; 10 µM,88.8% (inactive)
same,growth,[2]; 0.25 µM,5.35% (active)
same,growth,[2]; 10 µM,93.6% (inactive)
same,growth,[3]; 0.25 µM,61.5% (inactive)
same,growth,[3]; 10 µM,107% (inactive)
same,growth,[5]; 0.25 µM,5.78% (active)
same,growth,[5]; 10 µM,104% (inactive)
same,growth,[6]; 0.25 µM,17.5% (inactive)
same,growth,[6]; 10 µM,105% (inactive)
same,growth,[7]; 0.25 µM,12.1% (inactive)
same,growth,[7]; 10 µM,83.1% (inactive)
same,growth,[8]; 0.25 µM,38.5% (inactive)
same,growth,[8]; 10 µM,71.9% (inactive)
same,growth,[9]; 0.25 µM,15.6% (inactive)
same,growth,[9]; 10 µM,107% (inactive)
same,growth,[10]; 0.25 µM,49.3% (inactive)
same,growth,[10]; 10 µM,114% (inactive)
CC(C)(C)c1cc(NC(=O)Cc2ccc(-c3cnc4cc(-c5cnn(CCN6CCOCC6)c5)ccc4n3)cc2)no1,growth,[1]; 10 µM,26.4% (inactive)
same,growth,[1]; 30 µM,27.3% (inactive)
same,growth,[2]; 10 µM,10% (inactive)
same,growth,[2]; 30 µM,13.7% (inactive)
same,growth,[3]; 10 µM,24.9% (inactive)
same,growth,[3]; 30 µM,26.1% (inactive)
same,growth,[4]; 10 µM,17.1% (inactive)
same,growth,[4]; 30 µM,34.4% (inactive)
same,growth,[5]; 10 µM,11% (inactive)
same,growth,[5]; 30 µM,13% (inactive)
same,growth,[6]; 10 µM,-3.35% (active)
same,growth,[6]; 30 µM,-10.6% (active)
same,growth,[7]; 10 µM,20% (inactive)
same,growth,[7]; 30 µM,27% (inactive)
same,growth,[8]; 10 µM,24.3% (inactive)
same,growth,[8]; 30 µM,20.8% (inactive)
same,growth,[9]; 10 µM,18% (inactive)
same,growth,[9]; 30 µM,21.7% (inactive)
same,growth,[10]; 10 µM,9.61% (active)
same,growth,[10]; 30 µM,20.5% (inactive)
O=C(N/N=C/c1ccccc1)N/N=C/c1ccccc1,growth,[1]; 10 µM unless noted,118% (inactive) and 101% (inactive)
same,growth,[2]; 10 µM unless noted,106% (inactive) and 78.9% (inactive)
same,growth,[3]; 10 µM unless noted,103% (inactive) and 116% (inactive)
same,growth,[4]; 10 µM unless noted,104% (inactive) and 117% (inactive)
same,growth,[5]; 10 µM unless noted,118% (inactive) and 95.1% (inactive)
same,growth,[6]; 10 µM unless noted,100% (inactive) and 90.3% (inactive)
same,growth,[7]; 10 µM unless noted,99.5% (inactive) and 106% (inactive)
same,growth,[8]; 10 µM unless noted,102% (inactive) and 104% (inactive)
same,growth,[9]; 10 µM unless noted,118% (inactive) and 116% (inactive)
same,growth,[10]; 10 µM unless noted,109% (inactive) and 129% (inactive)
Oc1nc(NCCc2ccccc2)sc1/C=C1\C=Nc2ncccc21,growth,[1]; 10 µM unless noted,2.96% (active) and 9.1% (active)
same,growth,[2]; 10 µM unless noted,22.4% (inactive) and 3.3% (active)
same,growth,[3]; 10 µM unless noted,19.6% (inactive) and 5.21% (active)
same,growth,[4]; 10 µM unless noted,-2.98% (active) and 19.9% (inactive)
same,growth,[5]; 10 µM unless noted,15.1% (inactive) and 14.1% (inactive)
same,growth,[6]; 10 µM unless noted,11.8% (inactive) and -9.73% (active)
same,growth,[7]; 10 µM unless noted,4.33% (active) and 26.6% (inactive)
same,growth,[8]; 10 µM unless noted,8.14% (active) and 19.1% (inactive)
same,growth,[9]; 10 µM unless noted,19.7% (inactive) and 9.01% (active)
same,growth,[10]; 10 µM unless noted,-6.84% (active) and 4.78% (active)
COc1cc(C(=O)c2ccc3c(c2)OCO3)cc(OC)c1OC,growth,[1]; 10 µM unless noted,49.2% (inactive) and 40.8% (inactive)
same,growth,[2]; 10 µM unless noted,52.4% (inactive) and 72.9% (inactive)
same,growth,[3]; 10 µM unless noted,41% (inactive) and 55.4% (inactive)
same,growth,[4]; 10 µM unless noted,38.8% (inactive) and 41.6% (inactive)
same,growth,[5]; 10 µM unless noted,14.3% (inactive) and 10.9% (inactive)
same,growth,[6]; 10 µM unless noted,37.9% (inactive) and 62.8% (inactive)
same,growth,[7]; 10 µM unless noted,44.6% (inactive) and -30.4% (active)
same,growth,[8]; 10 µM unless noted,33.9% (inactive) and 34.9% (inactive)
same,growth,[9]; 10 µM unless noted,56.2% (inactive) and 46% (inactive)
same,growth,[10]; 10 µM unless noted,19.2% (inactive) and 20.8% (inactive)
Oc1c(Cl)cc(Cl)cc1Sc1cc(Cl)cc(Cl)c1O,growth,[1]; 10 µM unless noted,11.4% (inactive) and 6.4% (active) and 76% (inactive)
same,growth,[2]; 10 µM unless noted,94.5% (inactive) and 48.1% (inactive) and 88.3% (inactive)
same,growth,[3]; 10 µM unless noted,25.6% (inactive) and 33.1% (inactive) and 87.1% (inactive)
same,growth,[4]; 10 µM unless noted,85.8% (inactive) and 61.6% (inactive)
same,growth,[5]; 10 µM unless noted,7.66% (active) and 11.8% (inactive) and 62.3% (inactive)
same,growth,[6]; 10 µM unless noted,-12.5% (active) and -28.3% (active) and 32.7% (inactive)
same,growth,[7]; 10 µM unless noted,2.94% (active) and -18.8% (active) and 48.9% (inactive)
same,growth,[8]; 10 µM unless noted,62.5% (inactive) and 8.2% (active) and 88.4% (inactive)
same,growth,[9]; 10 µM unless noted,47.7% (inactive) and 104% (inactive)
same,growth,[10]; 10 µM unless noted,118% (inactive) and 87.9% (inactive) and 110% (inactive)
CC(=O)Oc1cc(C(=O)O)cc(OC(C)=O)c1OC(C)=O,growth,[1]; 10 µM unless noted,103% (inactive) and 97.3% (inactive)
same,growth,[2]; 10 µM unless noted,96.4% (inactive) and 89.6% (inactive)
same,growth,[3]; 10 µM unless noted,116% (inactive) and 102% (inactive)
same,growth,[4]; 10 µM unless noted,88.8% (inactive) and 99% (inactive)
same,growth,[5]; 10 µM unless noted,113% (inactive) and 108% (inactive)
same,growth,[6]; 10 µM unless noted,99.1% (inactive) and 107% (inactive)
same,growth,[7]; 10 µM unless noted,100% (inactive) and 93.4% (inactive)
same,growth,[8]; 10 µM unless noted,103% (inactive) and 90.1% (inactive)
same,growth,[9]; 10 µM unless noted,111% (inactive) and 102% (inactive)
same,growth,[10]; 10 µM unless noted,125% (inactive) and 122% (inactive)
